# High-throughput results as filed in PubChem.
# SMN2 splice up – qHTS Assay for Enhancers of SMN2 Splice Variant Expression | HEK293 SMN2-luciferase splicing reporter, luminescence, 30-36 h | Potency, µM (highest dose often 46.1 µM), hits mostly activators | hit rate 2.8% among 210,000 | AID 1458, 2008; further: nearly all actives have a fitted effect of over 55% in size
#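 HEK293 cells carry an SMN2 minigene-luciferase reporter in which exon 7 inclusion puts luciferase in frame. Cells were seeded at 2000 cells/well, attached for 10-12 hours, then exposed to compounds for 30-36 hours at 37C before ONE-Glo luminescence.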
# ELG1 genotoxic – qHTS screen for small molecules that induce genotoxicity in human embryonic kidney (HEK293T) cells expressing luciferase-tagged ELG1; HEK293T ELG1-luciferase reporter, luminescence, 16 h; Potency, µM (titrated, usually from 46 µM), most hits filed as activators; hit rate 1.3% among 330,000; AID 504466, 2011; further: nearly all actives have a fitted effect of over 60% in size
#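 16 hr compound incubation (37 °C, 5% CO2) of HEK293T cells carrying luciferase-tagged ELG1; luciferase then measured by ONE-Glo luminescence after 30 min at RT.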
# Rab9 promoter act – qHTS Assay for Rab9 Promoter Activators; Huh7 Rab9 promoter-luciferase reporter, luminescence, 24 h; Potency, µM (doses to about 9.22 µM), actives largely listed as activators; hit rate 2.8% among 320,000; further: nearly all actives have a fitted effect of over 60% in size
#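 Quantitative HTS format; Huh7 Rab9-luciferase reporter cells (1500/well) receive compound 2 h post-plating, incubate 24 h at 37 °C, then get luciferase reagent for 10 min before luminescence reading.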
# ELG1 repair inh – qHTS screen for small molecules that inhibit ELG1-dependent DNA repair in human embryonic kidney (HEK293T) cells expressing luciferase-tagged ELG1; hit rate 2.3% among 330,000; Potency, µM (highest dose often 46.1 µM), most hits filed as inhibitors; HEK293T ELG1-luciferase reporter, luminescence, 16 h; DNA damage induced by 5-fluorouridine; further: nearly all actives have a fitted effect of over 55% in size
#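 Luminescence from the luciferase reporter, measured 30 min after ONE-Glo reagent at room temperature, was the read-out. Beforehand, 2,000 cells per well were exposed for 16 hr at 37 °C to 5-fluorouridine together with compound or vehicle.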
# FLuc modulator – qHTS profiling assay for firefly luciferase inhibitor/activator using purifed enzyme and Km concentrations of substrates (counterscreen for miR-21 project); Luciferin 4-monooxygenase (Photinus pyralis), P08659; purified FLuc, Km substrates, luminescence inhibition; Potency, µM (series often up to 57.5 µM), actives largely listed as inhibitors; hit rate 6.9% among 360,000; AID 588342, 2011; further: nearly all actives have a fitted effect of over 55% in size
# Target sequence (P08659 whole entry, looked up): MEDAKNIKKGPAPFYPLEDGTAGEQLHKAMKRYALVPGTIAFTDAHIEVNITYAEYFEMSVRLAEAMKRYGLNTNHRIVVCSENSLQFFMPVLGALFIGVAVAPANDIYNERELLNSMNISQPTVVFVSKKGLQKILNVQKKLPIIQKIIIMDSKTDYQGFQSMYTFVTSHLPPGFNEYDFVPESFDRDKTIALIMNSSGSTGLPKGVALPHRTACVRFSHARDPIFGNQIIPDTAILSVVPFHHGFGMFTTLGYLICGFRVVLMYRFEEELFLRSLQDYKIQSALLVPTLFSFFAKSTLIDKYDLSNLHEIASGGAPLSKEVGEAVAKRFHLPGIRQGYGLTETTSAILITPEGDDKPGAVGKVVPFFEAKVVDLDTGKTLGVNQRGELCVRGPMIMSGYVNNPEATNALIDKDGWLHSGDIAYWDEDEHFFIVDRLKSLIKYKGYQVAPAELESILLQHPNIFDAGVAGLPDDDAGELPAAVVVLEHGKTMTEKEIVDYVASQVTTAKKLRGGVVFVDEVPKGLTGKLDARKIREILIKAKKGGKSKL
#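 Purified P. pyralis luciferase (10nM final) with 10uM D-luciferin and 10uM ATP (Km levels) in 50mM Tris acetate pH 7.5, 10mM Mg acetate, 0.01% Tween-20, 0.05% BSA; qHTS 6-point titration, ~60 µM downward; luminescence read.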
# NPC1 prom act – qHTS Assay for NPC1 Promoter Activators. AID 485313, 2010. Potency, µM (doses to about 9.22 µM), hits mostly activators. hit rate 2.4% among 320,000. Huh7 NPC1 promoter luciferase reporter, 24 h; further: nearly all actives have a fitted effect of over 60% in size
#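 Compounds in DMSO were transferred onto Huh7 NPC1-luciferase reporter cells pre-incubated 2 h; after 24 h at 37 °C, Amplite reagent was dispensed and luminescence recorded 10 min later.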
# A number is an active result; . = inactive; ? = inconclusive; / = no result given. Hits are enriched below; roughly 9.3% of the tested compounds scored in any of these assays. The call rests on the fitted dose curve; in most records, active means well fitted curve in the direction sought with a large enough effect; inconclusive means small, poorly fitted or top-dose-only effect, or another doubt; inactive means no such curve, though single readings can be large; an effect the other way counts as inactive or inconclusive.
SMILES,SMN2 splice up,ELG1 genotoxic,Rab9 promoter act,ELG1 repair inh,FLuc modulator,NPC1 prom act
COc1ccccc1-c1nc(-c2ccncc2)no1,13µM,?,2µM,?,6.7µM,2µM
CN(C)Cc1ccccc1-c1ccc2ncnc(NCc3ccccc3)c2c1,.,/,/,/,/,/
CC(C)C(=O)Nc1ccc(NC(=O)c2ccc3c(c2)OCO3)cc1,/,?,.,?,.,.
N#C/C(=C\c1c[nH]c2ccccc12)C(=O)NC1CCCC1,/,.,.,?,15.1µM,.
O=C(COc1ncnc2ccccc12)Nc1cccc([N+](=O)[O-])c1,.,.,.,.,.,.
O=C(Cc1c[nH]c2ccccc12)NCc1ccc(Cl)cc1,.,.,.,?,?,.
N/C(=N\OC(=O)Cc1cccs1)c1ccc(Br)cc1,.,?,.,?,19µM,.
O=[N+]([O-])c1nn(-c2ccc3c(c2)OCCO3)n(O)c1=NCc1ccccc1Cl,13µM,?,?,?,6µM,?
COc1cc(/C=N/Nc2ccccn2)cc(OC)c1O,.,.,.,?,12µM,.
CN=c1scc(C)n1/N=C/c1ccc(O)cc1O,4.5µM,?,0.71µM,?,0.43µM,0.45µM
Cc1c2cnn(CC(=O)NC3CCCC3)c(=O)c2c(C)n1Cc1ccccc1,/,?,?,?,24µM,?
CC(/C=C/c1ccc(OCc2ccccc2)cc1)=N\O,11µM,15µM,2.8µM,?,2.4µM,2.8µM
CN(Cc1ccc(OCC(O)CN2CCCCC2)cc1)Cc1ccnc2ccccc12 (configuration not stated),/,.,.,.,.,.
COc1ccccc1NC(=S)NNC(=O)c1c(Cl)c(C)nn1C,.,.,.,?,15.1µM,.
CC(C)(C)c1ccc(C(=O)NC(CC(=O)O)c2ccc(OC3CCCC3)cc2)cc1 (configuration not stated),/,.,.,.,19µM,.
C[n+]1c(/C=C/c2ccc3c(c2)OCO3)ccc2ccccc21,.,?,.,?,11µM,.
CCN(CC)S(=O)(=O)c1cccc(NC(=O)CSc2nc3ccccc3[nH]2)c1,.,.,.,23µM,.,.
COc1ccc(NC(=O)Cn2nnc(C(=O)NCc3cccs3)c2N)cc1,.,?,.,?,.,.
Cc1cc(C(=O)CSc2nnc(-c3ccco3)o2)c(C)n1-c1ccc2c(c1)OCCO2,.,.,.,?,.,.
CCOc1ccc(-c2nc3c(c(SCC(=O)N4CCCCC4)n2)Cc2cccc(OC)c2O3)cc1,.,/,/,/,.,/
COc1ccc(/C=N/NC(=O)c2ccc3nc[nH]c3c2)c(OC)c1OC,/,.,.,.,.,.
O=C(COc1ccccc1Cl)Nc1ccc(N2CCCC2)cc1,/,.,?,?,?,.
Cc1ccc(-n2cc(CN3CCN(C(=O)c4ncn[nH]4)CC3)c(-c3ccc(F)cc3)n2)cc1,/,.,.,20.6µM,9.53µM,.
O=C(Cc1ccccc1)Nc1nc(-c2cccs2)cs1,.,.,.,?,19µM,.
Cc1nc(SCc2ccc(O)c([N+](=O)[O-])c2)c([N+](=O)[O-])[nH]1,/,.,.,.,?,.
SMILES,SMN2 splice up,ELG1 genotoxic,Rab9 promoter act,ELG1 repair inh,FLuc modulator,NPC1 prom act
COc1ccc(NC(=O)c2ccc(NC3=NC4CS(=O)(=O)CC4S3)cc2)cc1 (configuration not stated),/,.,.,.,.,.
C[C@H]1CN=C2N(CCNC(=O)CCC3CCCCC3)[C@H](Cc3ccc(O)cc3)CN21,/,.,.,.,.,.
O=C(COc1ccccc1)NCC(=O)N/N=C/c1cc(Br)ccc1OCc1ccccc1,?,.,.,?,.,.
Cc1cc(/C=C2\SC(=O)N(C)C2=O)c(C)n1-c1ccc(S(N)(=O)=O)cc1,/,.,.,.,.,.
O=C(Nc1ccc(F)cc1)c1cccc(N2C(=O)C3C4CCC(C4)C3C2=O)c1 (configuration not stated),.,.,.,?,.,.
Cc1cccc(N2CCN(CCCNc3ncnc4onc(-c5ccc(F)cc5)c34)CC2C)c1 (configuration not stated),/,/,/,/,.,/
CCOC(=O)/C(=N\Nc1ncnc2ccccc12)c1ccc(C)cc1,/,?,?,?,12µM,?
CN(C)c1ccc(/C=C/C(=O)c2c(O)c3ccccc3oc2=O)cc1,/,.,?,?,21µM,.
O=C(Nc1ncc([N+](=O)[O-])s1)c1cccc([N+](=O)[O-])c1,/,?,0.1µM,?,0.67µM,0.089µM
CCCCCCCCCn1ccc(=N)cc1,/,.,.,0.41µM,.,.
CCOc1ccc(C(=O)NC(C)CCc2ccccc2)cc1 (configuration not stated),/,.,.,?,.,.
CCNC(=O)NC(=O)C(C)OC(=O)CCCSc1nc2ccccc2s1 (configuration not stated),.,.,.,.,.,.
CCCNc1ncnc2c1cnn2-c1ccc(OC)cc1,.,.,0.4µM,.,5.4µM,0.5µM
O=C1c2ccccc2C(=O)N1CCCc1c[nH]c2ccccc12,.,.,.,?,.,.
Cc1noc(NS(=O)(=O)c2ccc(NC(=O)/C=C/c3ccc(C(C)C)cc3)cc2)c1C,/,.,.,.,11µM,.
CCCCn1c(N)c(NCc2ccccc2)c(=O)[nH]c1=O,.,.,.,.,.,.
CSc1ncccc1C(=O)OCC(=O)NC1CCC(C)CC1 (configuration not stated),/,.,.,?,.,.
CN(Cc1ccc(F)cc1)C(=O)c1cccc(S(=O)(=O)N2CCN(Cc3ccccc3)CC2)c1,/,.,.,.,.,.
COc1ccc2nc3sc(C(=O)NCc4cccs4)c(N)c3cc2c1,3.5µM,?,4µM,?,0.76µM,3.5µM
CSc1nc2ccc(NC(=O)c3cccs3)cc2s1,/,.,/,?,/,/
CN(C)S(=O)(=O)c1cccc(NC(=O)c2ccc(S(=O)(=O)N3CCCCC3)cc2)c1,/,.,.,?,.,.
NC(=S)n1[nH]c(-c2ccc([N+](=O)[O-])cc2)c(N=Nc2cccc([N+](=O)[O-])c2)c1=O,.,.,.,3.3µM,?,.
N=C1/C(=C\c2ccc(-c3cc(Cl)cc(Cl)c3)o2)C(=O)N=C2SC=C(c3ccccc3)N12,.,.,.,.,.,.
CCCCC#Cc1ccc2c(c1)COc1c3ccccc3nn1-2,/,?,7.08µM,?,2.69µM,0.355µM
COc1ccc(CCNC(=O)C(=O)NCCOc2ccccc2Cl)cc1OC,.,.,.,.,.,.
O=C(CNc1ccccc1)c1ccc([N+](=O)[O-])cc1,.,.,.,?,.,.
O=c1cc(-c2ccccc2)[nH]c2ccccc12,.,.,.,?,?,.
CSc1ccc(CCNC(=O)CCc2nnc3ccc(N4CCC5(CC4)OCCO5)nn23)cc1,/,.,.,9.2µM,.,.
